Results filed as inconclusive are left out. The source made the active and inactive calls. Calls come from the whole dose curve; as a rule, active = well fitted cell-killing curve with a large enough effect; inconclusive = small, poorly fitted or top-dose-only effect; inactive = no such curve, though single readings can be large or run the other way.

The test is described as follows: qHTS of pediatric cancer cell lines to identify multiple opportunities for drug repurposing: Primary screen for MG 63 (6-TG R) cells (AID 1347105). Note: nearly all actives have a fitted effect of over 50% in size. Conditions: MG 63 (6-TG R) viability, CellTiter-Glo, 48 h; series mostly up to 46 µM. From the text:
Drug repurposing or repositioning has been offered as a strategy for drug development in oncology programs. This approach has special potential for childhood cancers and other rare or orphan diseases, where the expected return on new drug development has been a disincentive to pharmaceuticals. […] In this project we exploit the poly-pharmacology of drugs to discover new indications via phenotypic screening of a panel of 19 well-characterized cell lines derived from solid tumors seen in children and adolescents. The goal is to identify approved drugs with previously unrecognized anticancer properties that has the potential to reveal new mechanisms and biological processes involved in carcinogenesis or drug resistance. We employed a titration-based paradigm (quantitative high-throughput screening or qHTS), where all compounds were tested at multiple concentrations for their effect on cell viability. Concentration-response curves (CRCs) were derived directly from the primary screen, and both potency and efficacy values were used to identify compounds with robust bioactivity profiles. We screened the NIH Chemical Genomics Center (NCGC) Pharmaceutical Collection (NPC) and Mechanism Interrogation Plate (MIPE) small molecule collections of approved and investigational compounds against these cell lines; and measured metabolically active cells after 48 hours of compound treatment as a proxy for cell viability. […] Assay Submitter: Nathalia J. Martinez, National Center for Advancing Translational Sciences, National Institutes of Health, Rockville, MD, USA; email: natalia.martinez@nih.gov Shen, M et al. Quantitative high-throughput phenotypic screening of pediatric cancer cell lines identifies multiple opportunities for drug repurposing. Oncotarget 2017 Dec 19;9(4):4758-4772. PMID 29435139.
The cells were obtained from University of North Carolina (UNC), Pediatric Preclinical Testing Program (PPT), and Coriell Institute (CI). qHTS cell viability assay: Cells were assayed in growth media at a density of 500-1,000 cells/well. Five microliters of cells were dispensed into 1,536-well, white, solid-bottom, TC-treated plates (Greiner Bio One) using a multidrop dispenser and incubated at 37 degrees C, 5% CO2, under a humidified atmosphere for 5 hours. Twenty-three nanoliters of compounds and controls (neutral control DMSO or positive control bortezomib at final concentration of 2.3 µM) were subsequently transferred by Kalypsys pintool. For primary screens, the MIPE collection was tested at 11-point dilutions (final concentrations range from 0.78 nM to 46 µM) and the NPC collection at 8-point dilutions (final concentrations range from 0.59 nM to 46 µM). Compounds tested in follow-up screens were assayed at 11-point dilutions. Cells were incubated for 48 hours, followed by addition of 3 µL of CellTiter-Glo (Promega). After a 15 min incubation at room temperature, samples were analyzed for luminescence intensity using a ViewLux High-throughput CCD imager equipped with clear filters.
On the technique in general: Quantitative high-throughput screening tests each substance at several concentrations.
For the molecule `C/C=C/C(=O)N(CC)c1ccccc1C`, the molecule was classed as inactive.
As for `O=C(NCCCN1CCOCC1)c1ccc(Cl)cc1`, the call was inactive.
In the case of `C[C@@H]1O[C@@H](OC[C@H]2O[C@@H](Oc3c(-c4ccc(O)c(O)c4)oc4cc(O)cc(O)c4c3=O)[C@H](O)[C@@H](O)[C@@H]2O)[C@H](O)[C@H](O)[C@H]1O` it was “inactive”; in that of `NS(=O)(=O)c1cc(-c2nn[nH]n2)c(NCc2cccs2)cc1Cl`, “inactive”; in that of `O=C1c2ccccc2S(=O)(=O)N1CCCCN1CCN(c2ncccn2)CC1`, “inactive”.
The same measure for `Cc1c(N(C)C)c(=O)n(-c2ccccc2)n1C`: “inactive”; for `Cc1cc(O)cc(C)c1Cl`: “inactive”; for `O=C(O)C(S)C(S)C(=O)O` (stereo not given): “inactive”.
In the case of `CCN(CC)C(=O)c1cccc(C)c1` it was “inactive”; in that of `CC1CC(OC(=O)c2ccccc2O)CC(C)(C)C1` (stereo not given), “inactive”.
Consider `Cc1cccc(C)c1NC(=O)CC12CCCN1CCC2`, for which the molecule was classed as inactive.
On to `Cn1c(=O)c2c(ncn2CCO)n(C)c1=O`, for which the outcome was inactive.
In the case of `CN1C(=O)CC(c2ccccc2)C1=O` (stereo not given) it was “inactive”; in that of `CC(=O)[C@@]1(O)CC[C@H]2[C@@H]3C[C@H](C)C4=CC(=O)C=C[C@]4(C)[C@@]3(F)[C@@H](O)C[C@@]21C`, “inactive”; in that of `CCN(CC)S(=O)(=O)c1ccc(C(=O)O)cc1`, “inactive”.
As for `CCS(=O)(=O)CCn1c([N+](=O)[O-])cnc1C`, the result was inactive.
In the case of `CC(C)(C)C(=O)OCOC(=O)[C@@H]1N2C(=O)[C@@H](NC(=O)[C@H](N)c3ccccc3)[C@H]2SC1(C)C` it was “inactive”.
The same measure for `CC(CN(C)C)C(C)(O)Cc1ccc(Cl)cc1` (stereo not given): “inactive”; for `COc1ccccc1Oc1c(NS(=O)(=O)c2ccc(C(C)(C)C)cc2)nc(-c2ncccn2)nc1OCCO`: “inactive”.
In the case of `COC(=O)N/N=C/c1c[n+]([O-])c2ccccc2[n+]1[O-]` it was “inactive”; in that of `Cc1c(I)c(=O)n(-c2ccccc2)n1C`, “inactive”.
`CCCCOC(=O)c1ccc(N)cc1`: the molecule was classed as inactive.
The same measure for `NC(=O)c1ccc([N+](=O)[O-])cc1Cl`: “inactive”; for `NCc1ccc(S(N)(=O)=O)cc1`: “inactive”; for `COC(=O)c1cccnc1`: “inactive”.
The same measure for `C[N+]1(C)CCCC(OC(=O)C(O)(c2ccccc2)c2ccccc2)C1` (stereo not given): “inactive”; for `O=C(O)CNC(=O)c1ccccc1I`: “inactive”.
In the case of `O=C(NCN1CCOCC1)c1cnccn1` it was “inactive”; in that of `CCOC(=O)[C@H](CCc1ccccc1)N[C@@H](C)C(=O)N1Cc2cc(OC)c(OC)cc2C[C@H]1C(=O)O`, “inactive”.
`CCCC(O)C(CC)CO` (stereo not given): the result was inactive.
The same measure for `CCCCCCCCCCC(CO)CCCCCCCC` (stereo not given): “inactive”.
The same measure for `C=CCNC(N)=S`: “inactive”.
The same measure for `Cc1cc(-n2nc3ccc(Cl)cc3n2)c(O)c(C(C)(C)C)c1`: “inactive”; for `CCCNC(C)C(=O)Nc1c(C)csc1C(=O)OC` (stereo not given): “inactive”.
Regarding `C[C@@H](N)C(=O)O`, the call was inactive.
With `C[N+](C)(C)CC(O)CC(=O)[O-]` (stereo not given), the call was inactive.
In the case of `COc1ccc(-c2cc(=O)c3c(O)cc(O[C@@H]4O[C@H](CO[C@@H]5O[C@@H](C)[C@H](O)[C@@H](O)[C@H]5O)[C@@H](O)[C@H](O)[C@H]4O)cc3o2)cc1O` it was “inactive”.
In the case of `NC(=O)CCCCC1CCSS1` (stereo not given) it was “inactive”.
Consider `CC[N+](CC)(CC(=O)Nc1c(C)cccc1C)Cc1ccccc1`, for which the molecule was classed as inactive.
The same measure for `O=C(OOC(=O)c1ccccc1)c1ccccc1`: “inactive”.

The record behind these values is PubChem BioAssay (NCATS).
